Screening data deposited in PubChem by National Center for Advancing Translational Sciences (NCATS).
Shown are actives, neighbours in structure and some others; about 19% of the full set was active somewhere.
IL-1B inflam inh: qHTS for Inhibitors of Inflammasome Signaling: IL-1-beta AlphaLISA Primary Screen | THP-1 LPS/ATP IL-1B secretion, AlphaLISA, 16 h; stronger effect = lower value | activity change, % at 57.5 µM | hit rate 4.7% among 360,000 | AID 743279, 2014; in the data active = activity change below about -50%; inconclusive = mostly about -30% to -49%
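Secreted IL-1B measured by AlphaLISA bead assay after 16 h compound exposure of THP-1 cells; compounds (final up to 57.5 uM) added 1 h before LPS (250 ng/mL) and ATP (1.25 mM) stimulation; lower signal means less secretion.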
TGFb inhibitor: qHTS for Inhibitors of TGF-b. Potency, µM (doses to about 46.1 µM), actives largely listed as inhibitors. hit rate 1.2% among 410,000. HepG2 CAGA-GFP TGF-b/SMAD3 reporter, GFP fluorescence, 18 h; TGF-beta stimulated, 500 pg/mL final; also: nearly all actives have a fitted effect of over 65% in size
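TGF-beta reporter screen: HEPG2 CAGA-GFP, 1% FBS, 500 pg/mL TGF-beta final, 18 h; per-cell GFP summed per well; curves fitted and categorized by class.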
DT40 TDP1 no CPT: qHTS for Inhibitors of human tyrosyl-DNA phosphodiesterase 1 (TDP1): qHTS in cells in absence of CPT; DT40 Tdp1-/- hTDP1 cells, no CPT, ATP luminescence, 48 h; Potency, µM (highest dose often 46.2 µM), hits mostly inhibitors; hit rate 15% among 420,000; also: nearly all actives have a fitted effect of over 55% in size
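Chicken DT40 Tdp1-/- cells stably complemented with human TDP1 were seeded at 400 cells/well with DMSO in place of 20 nM camptothecin. After compound pinning, cells grew at least 48 hr at 37 °C; viability read by CellTiter-Glo luminescence.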
HepG2 tox: qHTS for Inhibitors of TGF-b: Cytotox Counterscreen; Potency, µM (titrated, usually from 46.1 µM), most hits filed as cytotoxic; HepG2 CAGA-GFP viability, ATP luminescence, 18 h; AID 588856, 2011; hit rate 0.76% among 410,000
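HepG2 CAGA-GFP cells (1000/well, DMEM with 1% FBS) received compound, then TGF-beta at 500 pg/mL final, and were incubated 18 hours at 37 degrees C. Viability was read by CellTiter-Glo luminescence. Media-only wells were set as complete cell-killing and DMSO as no toxicity.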
TDP1 inh: qHTS Assay for Inhibitors of Tyrosyl-DNA Phosphodiesterase (TDP1); hit rate 0.28% among 350,000; Potency, µM (series often up to 130 µM), usual class: inhibitors; recombinant TDP1, AlphaScreen DNA substrate cleavage; Tyrosyl-DNA phosphodiesterase 1 (Homo sapiens), Q9NUW8; also: nearly all actives have a fitted effect of over 40% in size
Target sequence (Q9NUW8 whole entry, looked up): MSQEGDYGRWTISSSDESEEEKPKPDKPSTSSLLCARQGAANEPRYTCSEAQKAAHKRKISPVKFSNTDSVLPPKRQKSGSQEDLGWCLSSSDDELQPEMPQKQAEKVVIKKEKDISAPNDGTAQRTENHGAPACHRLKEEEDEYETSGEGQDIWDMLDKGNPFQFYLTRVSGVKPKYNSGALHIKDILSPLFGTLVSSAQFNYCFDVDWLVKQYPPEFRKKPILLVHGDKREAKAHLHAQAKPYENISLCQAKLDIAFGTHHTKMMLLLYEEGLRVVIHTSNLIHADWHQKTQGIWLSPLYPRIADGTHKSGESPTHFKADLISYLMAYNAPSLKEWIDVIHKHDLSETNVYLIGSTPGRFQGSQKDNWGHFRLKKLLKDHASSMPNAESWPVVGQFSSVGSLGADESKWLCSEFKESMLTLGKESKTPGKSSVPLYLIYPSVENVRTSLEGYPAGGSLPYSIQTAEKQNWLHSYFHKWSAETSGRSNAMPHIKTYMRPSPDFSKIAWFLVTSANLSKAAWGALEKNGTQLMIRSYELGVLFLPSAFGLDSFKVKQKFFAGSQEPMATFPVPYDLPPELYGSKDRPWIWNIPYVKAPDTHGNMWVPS
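Enzyme-compound mixtures sat 15 min at room temperature, followed by a 5 min reaction with 15 nM final substrate and 10 min with AlphaScreen beads. Recombinant human Tdp1 was used at 1 nM final.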
DT40 TDP1 CPT: qHTS for Inhibitors of human tyrosyl-DNA phosphodiesterase 1 (TDP1): qHTS in cells in presence of CPT | Potency, µM (series often up to 46.2 µM), hits mostly inhibitors | chicken DT40 Tdp1-/-;hTDP1 cells + 20 nM CPT, ATP luminescence, 48 h | hit rate 12% among 420,000; also: nearly all actives have a fitted effect of over 55% in size
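Cell growth measured by CellTiter-Glo luminescence after a minimum 48 h, 37 C compound exposure with 20 nM CPT in Tdp1-knockout DT40 cells stably expressing hTDP1, seeded 400/well; qHTS titration format.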
A number is an active result; – = inactive; ? = inconclusive; · = not tested or not shown; [ ] = another dose, or the depositor's remark. Unless noted, calls follow the shape of the dose curve; as a rule, active = well fitted curve in the direction sought with a large enough effect; inconclusive = small, poorly fitted or top-dose-only effect, or another doubt; inactive = no such curve, though single readings can be large; an effect the other way counts as inactive or inconclusive.

SMILES	IL-1B inflam inh	TGFb inhibitor	DT40 TDP1 no CPT	HepG2 tox	TDP1 inh	DT40 TDP1 CPT
COc1ccc(CNC(=O)C(c2ccco2)N(C(=O)c2csnn2)c2cccc(C)c2C)cc1 (stereo not drawn)	–	–	23.1µM	–	–	?
O=C(NCc1cccs1)c1ccc(Cn2c(SCc3ccccc3)nc3cccnc32)cc1	·	–	26µM	–	–	?
CN(C)/[N+]([O-])=N/Oc1cc(ON=[N+]([O-])N2CCN(c3ncccn3)CC2)c([N+](=O)[O-])cc1[N+](=O)[O-]	·	?	·	–	–	·
Cc1cc(C)c(S(=O)(=O)N2CCCCC2CCNC(=O)C(=O)NCc2ccco2)c(C)c1 (stereo not drawn)	?	–	16µM	–	–	?
Cc1ccc(-c2[nH]ncc2C(=O)c2cccc(F)c2)c(O)c1	–	–	15µM	–	·	?
COC(=O)C1=C(C(=O)OC)[C@@H]2Nc3ccccc3[C@@]23C[C@@H](C(=O)OC)N(S(=O)(=O)c2ccc(C#N)cc2)C3=N1	·	·	·	·	–[12.3 µM]	·
O=C1c2ccccc2C(=O)c2c1ncn2-c1ccccc1	–	?	5.2µM	–	–	5.8µM
Cc1cc(N)n2ncc(-c3ccc(Cl)cc3)c2n1	–	–	?	–	–	18µM
COc1ccc(S(=O)(=O)N2CCCC(C(=O)NCc3cccnc3)C2)cc1OC (stereo not drawn)	–	–	–	–	–	–
O=C(CCNC(=O)c1ccc(Br)cc1)Nc1ncccc1O	–	–	–	–	·	–
COC(=O)c1sc2nc(C)nc(SCC(=O)Nc3sccc3C(N)=O)c2c1C	–	–	16.4µM	–	–	18.4µM
COc1cccc2nc3c(C(=O)NCCN(C)C)cccc3cc12	-97	?	0.18µM	–	·	0.16µM
CC(C)NC(=O)C1CCN(C(=O)c2cnn(-c3ccccc3)c2-n2cccc2)CC1	·	?	–	–	–	–
COc1cc(-c2coc3c(C(=O)NCc4ccccc4)cccc23)ccc1O	?	–	–	–	·	18µM
COc1ccc(C(=O)Cn2c(Cl)nc3c2c(=O)n(C)c(=O)n3C)cc1	–	–	21µM	–	–	?
O=C(COC(=O)c1ccc(Cl)c(S(=O)(=O)N2CCCCCC2)c1)NCc1ccccc1	–	–	?	–	·	23.1µM
O=C(O)/C=C/c1cccnc1	–	–	–	–	–	–
COCCNC(=O)Cn1nc(-c2ccccc2F)ccc1=O	–	–	–	–	·	–
CCCOc1ccc(Nc2cc(C)nc(C)n2)cc1	·	–	?	–	–	23µM
COc1cc(OC)cc(C(=O)NC(=S)NNC(=O)c2cnccn2)c1	–	–	5.17µM	–	–	5.8µM
O=C(CN1CCN(CC(=O)Nc2ccc3c(c2)OC2(CCCCC2)O3)CC1)Nc1cccc(F)c1	·	?	16µM	–	·	23µM
CCCOC(=O)c1c(NC(=O)C2c3ccccc3Oc3ccccc32)sc2c1CCCC2	·	–	?	–	–	?
O=C1N[C@@H](c2ccccc2)COC(=O)[C@H](Cc2ccc(F)cc2)C/C=C\C[C@H]1CC(=O)N(CCO)Cc1ccccc1	–	–	–	–	·	–
Cn1cnc([N+](=O)[O-])c1Sc1nc2ccccc2[nH]1	-97.3	–	18.4µM	–	–	10.3µM
COc1cc(C(=O)COC(=O)c2cccs2)cc(OC)c1OC	–	–	–	–	–	–
SMILES	IL-1B inflam inh	TGFb inhibitor	DT40 TDP1 no CPT	HepG2 tox	TDP1 inh	DT40 TDP1 CPT
COc1cccc(C2c3c(ncn(-c4ccc(F)cc4)c3=N)Oc3ccc4ccccc4c32)c1 (stereo not drawn)	·	·	·	·	–	·
c1ccc(Nc2nc(N3CCCC3)nc(N3CCOCC3)n2)cc1	·	–	·	–	·	·
CC1=C(C(=O)N2CCCCC2)C(c2ccc(Cl)cc2)n2c(nc3ccccc32)N1 (stereo not drawn)	·	–	?	–	–	?
CN(C(=O)C1CCCC1)C1CCS(=O)(=O)C1 (stereo not drawn)	–	–	–	–	–[0.505 µM]	–
Cc1ccc(-c2nc3sc(CCNC(=O)c4ccc(C)c(C)c4)c(C)n3n2)cc1	·	–	–	–	–	–
O=C(Cc1ccccc1[N+](=O)[O-])OCC(=O)c1ccccc1Br	–	–	–	–	–	–
Cc1ccc(C(=O)Nc2ccc(N3CCN(C(=O)c4ccco4)CC3)cc2)cc1	–	–	–	–	–	–
Cc1nn(C(C)C(=O)Nc2ccccc2C(F)(F)F)c(=O)c2c1sc1ccccc12 (stereo not drawn)	·	–	–	–	–	–
CCCc1cc(=O)[nH]c2nnc(SCC(=O)Nc3cccc(C)c3)n12	·	–	–	–	–	–
O=C1C[C@@H](O)[C@@H](O)[C@H]2[C@@H]3C(=O)N(C4CCCCC4)C(=O)[C@@H]3CC[C@H]12	·	·	·	·	–[21 µM]	·
O=C1NC[C@H](c2ccccc2)OC(=O)[C@@H](Cc2ccc(F)cc2)C/C=C\C[C@H]1CC(=O)N(CCO)Cc1ccccc1	–	?	?	–	–	8.2µM
